Out of some 370,000 compounds screened, about 500 (0.14%) were called active. About 2% were inconclusive and are not listed. The call rests on the fitted dose curve; in most records, active means well fitted activation curve with a large enough effect; inconclusive means small, poorly fitted or top-dose-only effect; inactive means no such curve, though single readings can be large or run the other way. Only a selection was taken, and actives are over-represented in it overall.
Assay: qHTS of alpha-syn Inhibitors; further: nearly all actives have a fitted effect of over 65% in size
Conditions: Yeast expressing alpha-synuclein, BacTiter-Glo, 24 h; Potency: growth rescue; series mostly up to 46.1 µM
Procedure, shortened: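 Readout is rescue of growth in alpha-synuclein-expressing yeast, so inhibitors of toxicity appear as activators. Growth after 24 hr at 30 deg C in galactose medium is quantified by luminescence.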
Potency means the concentration at half of the fitted maximal effect.

Potency, inactive:
COc1ccc(OC)c(NC(=O)COC(=O)Cc2ccsc2)c1
Cc1ccc(C(=O)CSc2nc(-c3ccccc3)nc3c2CCCC3)c(C)c1
CCCS(=O)(=O)Nc1cccc(-c2cn3ccsc3n2)c1
Cc1ccc(-c2nc(=N)sn2Cc2ccccc2)cc1
OCc1cnc(SCc2ccc(F)cc2)n1Cc1ccc(F)cc1
COc1cc2nc(Cl)nc(NC3CC3)c2cc1OC
CN1CC[C@H](c2c(O)cc(O)c3c(=O)cc(-c4ccccc4Cl)oc23)[C@H](O)C1
CCC1(C)CC(=O)NC1=O (configuration not stated)
CC(=O)c1cccc(-c2ccc(CN3C(CC(C)C)C(=O)N(Cc4cn(CC5CCCCC5)nn4)CCS3(=O)=O)cc2)c1 (configuration not stated)
COc1ccc(-c2ccc(CN3C(CC(C)C)C(=O)N(Cc4cn(CC5CCCCC5)nn4)CCS3(=O)=O)cc2)cn1 (configuration not stated)
CC(C)(C(=O)NO)c1ccccc1
CN(C)C1=C2C=CC=CC2/C(=C2/C=Cc3ccccc32)C=C1 (configuration not stated)
Cc1ccc(C)c2sc(NC(=O)c3ccc(S(=O)(=O)N4CCCC4)cc3)nc12
CC(C)CC(CO)N1CCN(C(=O)c2ccc(Cl)cc2Cl)CCC1=O (configuration not stated)
CCCCOc1ccc(C(=O)NO)cc1
COc1ccc(C2Nc3ccc(NC(=O)COC(C)=O)cc3C(=O)N2Cc2ccccc2)cc1COc1ccc(NC(C)=O)cc1 (configuration not stated)
O=[N+]([O-])c1ccccc1S(=O)(=O)Nc1cccc2cccnc12
CN(C)CCCn1c(-c2ccc(Cl)cc2)csc1=Nc1ccccc1
CC(=O)c1ccc[n+](C(C)CCC(C)[n+]2cccc(C(C)=O)c2)c1 (configuration not stated)
CO[C@H]1O[C@@H]2O[C@@]3(C)CC[C@@H]4[C@@H](C)CC[C@@H]([C@H]1C)[C@@]24OO3
Cc1[nH]c2ccccc2c1C(=O)C(=O)N(C)c1ccccc1
Cc1ccccc1NC(=O)Cn1c(=O)n(Cc2ccco2)c(=O)c2ccc(C(=O)NC3CCCC3)cc21
Oc1ccc(Cl)cc1C1C=C(c2ccc3c(c2)OCO3)NC(c2c(F)cccc2Cl)N1 (configuration not stated)
CNCCCOc1cc2nc(N3CCCN(C)CC3)nc(NC3CCN(C)CC3)c2cc1OC
O=C(Oc1ccc([N+](=O)[O-])cc1)c1ccc2ccccc2n1
Cc1c(CCO)sc[n+]1CC(=O)c1ccc2ccccc2c1
CCCCC(CCCC)c1ccc(C=Nc2ccc(/C=C/c3ccnc4ccccc34)cc2)cc1
COc1ccc(CCn2c3c(c(=O)[nH]c2=S)CN(C(C)C)CN3)cc1OC
Cc1cccc(Nc2nc(C)nc(N)c2S(=O)(=O)c2ccccc2)c1
CCOc1cc(C(=O)Nc2nnc3n2CCS3)cc(OCC)c1OCC
CC(=O)/C(C)=N/O
COc1ccc(CNc2nc(-c3ccc(Cl)cc3)nn2S(=O)(=O)c2ccc(C)cc2)cc1
CC1=C(C(=O)Nc2ccccc2Cl)C(c2cccs2)n2ncnc2N1 (configuration not stated)
OC(Cc1ccc2ccccc2n1)c1ccc(Cl)c(Cl)c1 (configuration not stated)
CN(C)Cc1cn(-c2ccccc2)nc1-c1ccccc1
CCOc1ccccc1NC(=O)c1cccnc1
CC(=O)c1c(Nc2ccccc2)sc(C(=O)c2ccccc2)c1C
Nc1ccc2nn(-c3ccc(Cl)cc3)nc2c1
CC(C)CC(COCc1ccc(Cl)cc1)N1CCN(C(=O)c2ccc(C(F)(F)F)cc2)CCC1=O (configuration not stated)
COc1cc2nc(N3CCCN(C)CC3)nc(NC(C)C)c2cc1OC
Cc1ccc(C)c(NC(=S)NCC(c2cccnc2)N2CCOCC2)c1 (configuration not stated)
OCC(O)C(O)C(O)C(O)C=Nc1ccc(/C=C/c2ccnc3ccccc23)cc1 (configuration not stated)
O=[N+]([O-])c1cc2ccccc2nc1-c1ccccc1
c1ccc(Cn2nnc3c(N4CCCCC4)ncnc32)cc1
CCOc1ccccc1CNC(=O)Nc1cn(CC(C)C)c(=O)c2ccccc12
COc1ccc(N2C(=O)CS(=O)(=O)C23C(=O)N(Cc2ccc(C)cc2)c2ccccc23)cc1Cl (configuration not stated)
O=C(c1ccco1)N(Cc1cccs1)c1ccc(O)cc1
COc1ccc(-c2c(-c3ccc(OC)cc3O)nc(C)nc2C(F)(F)F)cc1
O=C(COc1ccccc1)Nc1nonc1NC(=O)COc1ccccc1
COc1cc(C(CC(=O)NCCC(C)C)N2Cc3ccccc3C2=O)cc(OC)c1OC (configuration not stated)
Cc1nn(C)c(Oc2ccc(Cl)cc2)c1C=O
O=C(c1ccc2c(=O)n(Cc3ccco3)c(=S)[nH]c2c1)N1CCCC1
CN(C)c1ccc(/C=C/c2sc3ccccc3[n+]2C)cc1
Brc1cccc[n+]1Cc1cccc(C[n+]2ccccc2Br)c1
CCCCCCCNc1ccc(/C=C/c2ccnc3ccccc23)cc1
CCc1ccccc1NC(=O)c1cnn(-c2ccc(F)cc2)c1C1CCNCC1
CN(Cc1ccccc1)c1ccc(/C=C/c2ccnc3ccccc23)cc1
CN(C(=N)N)c1ccc(/C=C2\C=Cc3ccccc32)cc1
C/C=C/NNC(=O)Cc1ccc(OC)cc1
O=C(Nc1ccc(Cl)cc1)c1cnn2c1NC(=C1CC1)C=C2C(F)F
O=C(NC(=S)NC1CCS(=O)(=O)C1)c1cccc([N+](=O)[O-])c1 (configuration not stated)
O=C(NNC(=O)c1ccc(Cl)nc1)c1ccc(Br)cc1
CN(C)c1ccc(/C=C2\C=Cc3ccccc32)cc1Br
O=C(c1cnn2c1NC(=C1CC1)C=C2C(F)F)N1CCc2ccccc2C1
O=C1COc2ccc(-c3csc(-c4ccc(Cl)cc4)n3)cc2N1
CC1(C)C=Cc2c(ccc(C(=O)/C=C/c3ccccc3)c2O)O1
O=C(Nc1ccc([N+](=O)[O-])cc1)c1cnn2c1NC(=C1CC1)C=C2C(F)F
CCOc1ccccc1C(=O)NC1(C(F)(F)F)NC(=O)N(CCc2ccc(OC)c(OC)c2)C1=O (configuration not stated)
Cc1nn(-c2ccc(F)cc2)c(-n2cccc2)c1C(=O)N1CCN(c2ccccc2)CC1
O=c1cc(-c2ccccc2)[nH]c2nc(Cl)ccc12
Cc1ccc(-c2nnc3ccc(SCC(N)=O)nn23)cc1
CCc1ccc(NC(=O)CN2CCSc3ccc(S(=O)(=O)N4CCCC4)cc32)cc1
O=C(COC(=O)CSc1nnc(-c2ccc(Cl)cc2)o1)Nc1cc(Cl)cc(Cl)c1
O=C(Nc1cnccn1)c1cccnc1
COC(=O)C1=C(C(=O)OC)[C@@H]2N(Cc3ccccc3)c3ccccc3[C@@]23C[C@@H](C(=O)OC)N(S(=O)(=O)c2ccc(C(F)(F)F)cc2)C3=N1
Cc1cc(F)ccc1NC1(c2ccccc2)C(=O)c2ccccc2C1=O
COc1ccc(/C=C/c2ccnc3ccccc23)cc1OC
COc1ccc(C)cc1NC(=O)C(=O)NCCc1sc(-c2cccc(C)c2)nc1C
Nc1ncnc2c1c(I)cn2[C@@H]1C[C@H](N)[C@@H](O)[C@H]1O
CCCCCCC1(C)NC(c2ccc3c(c2)OCO3)=CC(c2ccccc2O)N1 (configuration not stated)
O=C1c2ccccc2C(=O)N1c1ccc(S(=O)(=O)N2CCOCC2)c2ccccc12
Oc1ccc(Br)cc1C1C=C(c2ccc3c(c2)OCO3)NC(c2ccc(Cl)cc2)N1 (configuration not stated)
NS(=O)(=O)c1ccc(NC(=O)CSc2nnc3c(n2)[nH]c2ccccc23)cc1
CNC(=S)NNC(=O)c1ccc(N(C)C)cc1
CN(CCC#N)c1ccc(C=O)cc1
COc1ccc(/C=C/c2ccccn2)cc1OC
CCN1CCN(c2nc(Nc3cc(OC)ccc3OC)nc(Nc3cc(OC)ccc3OC)n2)CC1
Cc1cccc(-n2ccnc2SCC(=O)Nc2cc(C(F)(F)F)ccc2Cl)c1
CCC(C)N(c1ccc(/C=C/c2ccnc3ccccc23)cc1)C(C)CC (configuration not stated)
C=C1C=C(C(F)F)n2ncc(C(=O)NCCc3ccccc3OC)c2N1
CCOC(=O)c1c(NC(=O)c2ccc(S(=O)(=O)N3CCCC(C)C3)cc2)sc2c1CCN(C(C)C)C2 (configuration not stated)
Cc1cccc(-c2nnc(SC(C)C(=O)Nc3ccccc3)n2C)c1 (configuration not stated)
CC(C)(C)C1CCC(NC(=O)c2cnn3c2NC(=C2CC2)C=C3C(F)F)CC1 (configuration not stated)

Potency, active:
CC(C)c1cccc(C(C)C)c1Nc1cn[nH]c1 3.98 µM
COc1c(C)c2c(c(O)c1C/C=C(\C)CCC(=O)O)C(=O)OC2 7.08 µM
CC(C)CC1C(=O)N(Cc2cn(CC3CCCCC3)nn2)CCS(=O)(=O)N1Cc1ccc(-c2ccc(Cl)cc2)cc1 (configuration not stated) 1.58 µM
Cc1ccc(C)c(N2CCN(C(=O)CCc3nc4ccccc4[nH]3)CC2)c1 15.8 µM
COc1ccc(OC)c(Nc2nc(-c3ccc(O)c(O)c3)cs2)c1 11.2 µM
CN(C)c1ccnc2sc(C(=O)c3ccccc3)c(N)c12 25.1 µM
O=C(COC(=O)c1ccc(Oc2ccccc2)cc1)Nc1nnc(-c2ccccc2)o1 22.4 µM
COc1ccc(Cl)cc1C(=O)NNC(=S)NC(=O)/C=C/c1ccco1 3.55 µM
COc1ccc(S(=O)(=O)Nc2cccc3cccnc23)c(N)c1 22.4 µM
CCN(CC)c1ccc(S(=O)(=O)N2CCOCC2)cc1NC(=O)CSc1cccc[n+]1[O-] 17.8 µM
Nc1ccc(Oc2ccc(Cl)cc2)cc1 17.8 µM
COc1ccc(C(O)c2nc(-c3ccc4c(c3)OCO4)cs2)cc1 (configuration not stated) 22.4 µM
CC(C)CC(=O)NC(=S)NNC(=O)c1cccc([N+](=O)[O-])c1 17.8 µM
COc1ccc(C(C)(O)c2nc(-c3ccc(C)c(C)c3)cs2)cc1 (configuration not stated) 3.16 µM
